# Test results taken from PubChem BioAssay AID431 (Sanford-Burnham Center for Chemical Genomics, 2006).
# Among all 63,000 compounds or so, about 1,100 (1.7%) were called active.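 Rule for the calls: active = compounds whose percent cytotoxicity in the single-dose primary screen, scaled between solvent and toxic-drug controls, exceeds 50; inactive = the rest.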 The full list was thinned out, with actives kept by preference. Potency and affinity values are given separately.
# Experiment: cytotoxicity in KRAS-transformed pancreatic duct cells, primary screen, cell-based, fluorescence, HTS (AID 431);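 note: 0% = DMSO solvent wells and 100% = doxorubicin-treated wells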
# Conditions: HPDE-C7K KRASV12 cells, Alamar Blue viability, 48 h; at 10 µM; active compounds read high
row,SMILES,cytotoxicity
1,COc1cc2c(cc1OC)C1Cc3ccc(OC)c(OC)c3CN1CC2 (configuration not stated),-5% (inactive)
2,CC1(C)Cc2c(C#N)c(NCCN3CCOCC3)nc(-c3ccco3)c2CO1,8.7% (inactive)
3,Cc1cn([C@H]2C[C@H](N=[N+]=[N-])[C@@H](CO)O2)c(=O)[nH]c1=O,-5.9% (inactive)
4,CSc1ccc(S(=O)(=O)Nc2ccc(N3CCOCC3)c(Cl)c2)cc1,-2.9% (inactive)
5,c1ccc(-c2nc(N3CCN(c4ccccc4)CC3)nc(-n3ccnc3)n2)cc1,30.8% (inactive)
6,Cc1cc(C)nc(SCc2nnc(SCC(=O)N3CCOCC3)o2)n1,4.2% (inactive)
7,CCCNC(=O)c1ccccc1NS(=O)(=O)c1ccc2c(c1)OCCO2,28.6% (inactive)
8,CCOC(=O)c1ccc(NC(=O)CCc2nc(-c3ccccc3Cl)no2)cc1,76.1% (active)
9,COc1ccc(C(=O)c2ccc(OC)c(OC)c2)cc1OC,-8.4% (inactive)
10,c1ccc(-c2noc(CN3CCN(C(c4ccccc4)c4ccccc4)CC3)n2)cc1,-6.9% (inactive)
11,O=C(NC1CCCCC1)C(c1ccc(F)cc1)N(Cc1ccco1)C(=O)Cn1nnc2ccccc21 (configuration not stated),-8.2% (inactive)
12,O=C(CCCCCn1c(SCc2ccncc2)nc2ccccc2c1=O)NCc1ccco1,9.3% (inactive)
13,OC1CCN(Cc2cccc(Oc3ccccc3)c2)CC1,20.9% (inactive)
14,COc1ccc(S(=O)(=O)C(C#N)c2nc3ccccc3nc2N2CCCCC2)cc1 (configuration not stated),3.2% (inactive)
15,CCC(=O)Oc1ccc(-c2nc(-c3cccnc3)no2)cc1,-6.1% (inactive)
16,COc1ccc2c(c1)CCc1c(C(=O)NCc3ccc(F)cc3)noc1-2,1.6% (inactive)
17,CCCC(=O)Nc1ccc(Cl)c(NC(=O)c2ccco2)c1,3.9% (inactive)
18,O=c1[nH]c(C(F)(F)F)nc2ccccc12,-18.7% (inactive)
19,Cc1cc2c(cc(C(=O)OCC(=O)NCc3cccs3)n2C(C)C)o1,59.5% (active)
20,O=C(COC(=O)C(O)c1ccccc1)NC12CC3CC(CC(C3)C1)C2 (configuration not stated),-12.9% (inactive)
21,CC(=O)C1=C(C)NC(SCC(=O)c2ccccc2)=C(C#N)C1CC(C)C (configuration not stated),3.7% (inactive)
22,CCCc1cc(-c2[nH]ncc2-c2ccc(C(=O)OCC)o2)c(O)cc1O,30.9% (inactive)
23,Cc1ccc(S(=O)(=O)NCCC(=O)Nc2nnc(C3CC3)s2)cc1C,5.5% (inactive)
24,Cc1ccc(-n2nnnc2SCC(=O)Nc2c(C)n(C)n(-c3ccccc3)c2=O)cc1,-3.4% (inactive)
25,O=C(Cn1c(=O)n2ncnc2c2c3c(sc21)CCCC3)c1ccccc1,-20.6% (inactive)

row,SMILES,cytotoxicity
1,COc1cc2ccccc2cc1C(=O)N1CCN(C)CC1,-4.6% (inactive)
2,N#Cc1c(N2CCCCC2)nc(N2CCCCC2)c2c1CCN(Cc1ccccc1)C2,-4.7% (inactive)
3,CCC(NC(C)C)C(O)c1ccc(O)c(O)c1 (configuration not stated),2.8% (inactive)
4,Cc1ccc(S(=O)(=O)Cn2nnnc2C(C(C)C)N2CCN(C(=O)c3ccco3)CC2)cc1 (configuration not stated),-8.7% (inactive)
5,Cc1[nH]c2ccc(-c3nnc(SCC(=O)c4ccccc4F)o3)cc2c1C,78.5% (active)
6,CC(=O)Nc1ccc(NC(=O)Oc2ccccc2)cc1,-2.5% (inactive)
7,c1ccc(-c2ccc(-n3ccnc3)cc2)cc1,2.4% (inactive)
8,O=C(CSc1c2c(nc3ccc(Cl)cc13)CCCC2)N1CCN(C(=O)c2ccco2)CC1,105% (active)
9,CN(C)c1ncc(C(=O)O)cn1,21.7% (inactive)
10,O=[n+]1c2c(n([O-])c3cc(F)ccc31)CCCC2,0.3% (inactive)
11,CCCNC(=O)Cc1ncn[nH]1,3.6% (inactive)
12,COC(=O)c1ccc(-n2nnnc2SCC(=O)N2CCCCC2)cc1,-30.4% (inactive)
13,Cn1c(CN2CCOCC2)nnc1SCC(=O)Nc1nccs1,1.8% (inactive)
14,O=C(Nc1ncc(Br)s1)C1CCCN1S(=O)(=O)c1cccc2cccnc12 (configuration not stated),-12.6% (inactive)
15,Cc1cc2nc(NC3=NCN(Cc4cccnc4)CN3)nc(C)c2cc1C,53.3% (active)
16,CC(=O)c1cc2c(cc1NS(=O)(=O)c1ccc3c(c1)OCCO3)OCO2,37.2% (inactive)
17,CCCCNc1cc(C)nc(NCc2ccccc2)n1,82.9% (active)
18,O=C(NCCCN=C1NS(=O)(=O)c2ccccc21)c1ccc(S(=O)(=O)N2CCCCC2)cc1,-14.3% (inactive)
19,c1ccc(-n2nnnc2SCCCSc2nc3ccccc3s2)cc1,2% (inactive)
20,CCCCc1ccc(NC(=O)CSC2=C(C#N)C(c3ccco3)C3=C(CCCC3=O)N2)cc1 (configuration not stated),79.6% (active)
21,Cc1cccc(COc2ccc(/C(O)=C3\C(=O)C(=O)N(CCN(C)C)C3c3ccncc3)cc2)c1 (configuration not stated),0.7% (inactive)
22,Oc1ccccc1-c1cc(-c2ccccc2Cl)[nH]n1,15.9% (inactive)
23,CC(C)(C)NC(=O)CSc1nsc(SCC(=O)NC(C)(C)C)c1C#N,11.8% (inactive)
24,COC(=O)c1cc(NC(=O)c2nccnc2C(=O)O)cc(C(=O)OC)c1,-2.1% (inactive)
25,Cc1cc(C(=O)CN2C(=O)NC(C)(c3cccc(Br)c3)C2=O)c(C)n1Cc1ccco1 (configuration not stated),17% (inactive)

row,SMILES,cytotoxicity
1,Cc1ccc(Cl)cc1N1CCN(C(CC(C)C)c2nnnn2CC2CCCO2)CC1 (configuration not stated),39.6% (inactive)
2,CCSc1nnc([C@@H]2CCCN2C(=O)OC(C)(C)C)o1,-8.4% (inactive)
3,Clc1ccc(C2=Nn3c(nnc3-c3n[nH]c4c3CCC4)SC2)cc1Cl,71.9% (active)
4,CCOC(=O)Cc1nnc2c(Nc3ccc(C)cc3)nc3nonc3n12,-14% (inactive)
5,Cc1c(Cl)cccc1Nc1ccccc1C(=O)O,46% (inactive)
6,Nc1c(NC2CCCCC2)c2ccccc2oc1=O,-25.2% (inactive)
7,CCOC(=O)CSc1nc2cc(OC)ccc2cc1C#N,12.3% (inactive)
8,Nc1c(C(=O)NC2CCCC2)c2nc3ccccc3nc2n1/N=C/c1cccnc1,66.8% (active)
9,CN1/C(=C\P(=O)(N(C)C)N(C)C)C(C)(C)c2ccccc21,-1.6% (inactive)
10,O=C(COc1ccccc1Cl)NCc1ccncc1,-2.3% (inactive)
11,O=C(Nc1ccccc1)c1ccc(S(=O)(=O)NCC2CCCO2)cc1 (configuration not stated),-7.8% (inactive)
12,COC(=O)/C=C/S(=O)(=O)c1ccc(NC(C)=O)cc1,58.8% (active)
13,O=C(Nc1ccc(C(F)(F)F)cc1)C1CCCN1S(=O)(=O)c1cccc2cccnc12 (configuration not stated),16.9% (inactive)
14,CNCCCN1c2ccccc2CCc2ccccc21,17.5% (inactive)
15,Cc1oc(-c2cccc(Cl)c2)nc1CN1CCC(C(=O)N2CCN(c3ccccc3F)CC2)CC1,62% (active)
16,COC(=O)C1=C(C)N(c2ccc(Cl)c(Cl)c2)C(=O)C1,79% (active)
17,CCc1ccc(OCC(=O)N(C)C)c(Br)c1,7% (inactive)
18,CCOC(=O)C1CCN(c2nc3ccccc3nc2C(C#N)C(=O)OC(C)COC)CC1 (configuration not stated),6.6% (inactive)
19,O=C1c2ccccc2-c2nccnc21,-3.8% (inactive)
20,COc1ccc(-c2cc(C(=O)O)c3ccccc3n2)c(OC)c1,-13.5% (inactive)
21,OC[C@H]1O[C@@H](n2cnc3c(Nc4ccccc4)ncnc32)[C@H](O)[C@@H]1O,62.3% (active)
22,CSCCC(NC(=O)c1ccco1)C(=O)OC(C)C(=O)NC(=O)NC1CCCCC1 (configuration not stated),-4.2% (inactive)
23,O=C(CSc1ncn(-c2ccccc2)n1)Nc1nc2ccccc2s1,-3.6% (inactive)
24,COc1ccccc1C(=O)N1CCN(c2cccc(C(F)(F)F)c2)CC1,62.5% (active)
25,Cc1cc(C(=O)NCCCN2CCN(C3CCCCC3)CC2)n(-c2ccccc2)n1,-1% (inactive)

row,SMILES,cytotoxicity
1,O=C(NCCCN1CCCC1=O)C1CCN(S(=O)(=O)N2CCOCC2)CC1,-9.6% (inactive)
2,O=C(Nc1ccccc1C(F)(F)F)c1cc(S(=O)(=O)N2CCOCC2)ccc1F,24.1% (inactive)
3,O=S1(=O)CC(O)C(N2CCC(c3ccccc3)CC2)C1 (configuration not stated),-1.5% (inactive)
4,Cc1ccc(Nc2nc(N3CCOCC3)nc(N3CCOCC3)n2)cc1,10.2% (inactive)
5,C=CCOC(=O)c1[nH]c2c(c1C)C(=O)CC(c1cc(OC)c(OC)c(OC)c1)C2 (configuration not stated),-9.9% (inactive)
6,CN1C(=O)CSc2ccc(NC(=O)N3CCC(N4CCCCC4)CC3)cc21,-15.1% (inactive)
7,COc1ccc(N2C(=O)C(CC(=O)Nc3ccccc3)N(Cc3ccc4c(c3)OCO4)C2=O)cc1 (configuration not stated),-9% (inactive)
8,O=C1CSC(=S)N1c1cccnc1,-10.8% (inactive)
9,CC(C)Cn1c(SCC(=O)NC2CCCc3ccccc32)nc(O)cc1=O (configuration not stated),-9.4% (inactive)
10,O=C(COc1ccc(Cl)cc1)Nc1ccc2oc(-c3ccncc3)nc2c1,-3% (inactive)
11,Cc1cc(C)nc(SCc2ccc3nonc3c2)n1,-23.2% (inactive)
12,CC(C)c1nnc(NC(=O)CCS(=O)(=O)c2nc(-c3cccs3)cc(C(F)(F)F)n2)s1,43.6% (inactive)
13,COC(=O)c1ccc(Cl)c(NS(=O)(=O)c2ccc3c(c2)OCCO3)c1,63.6% (active)
14,COc1cc2c3c(c1)C1(C(=O)N3C(C)(C)C=C2C)C(C#N)=C(N)Oc2cc(O)ccc21 (configuration not stated),-21.4% (inactive)
15,CC(=O)OCCOc1nc(N(C)C)nc(N(C)C)n1,-13.1% (inactive)
16,CC1(C)Cc2c(sc3nc(SCC(=O)NCc4ccco4)n(-c4ccccc4)c(=O)c23)CS1,-9.9% (inactive)
17,CCSC1=C(C#N)C(c2cccs2)C(C(=O)OC)=C(C)N1 (configuration not stated),15.4% (inactive)
18,CCn1c(=N)n(CC(O)c2ccco2)c2ccccc21 (configuration not stated),-9.8% (inactive)
19,Cc1ccc(-n2ncc3c(NCc4ccco4)ncnc32)c(C)c1,5.4% (inactive)
20,Clc1ccc(SCCn2ccnc2)cc1,-7.6% (inactive)
21,CCN(C(C)=O)c1nnc(CSc2nc3ccccc3s2)s1,23.5% (inactive)
22,CCCC(=O)NCCc1nc2ccccc2n1C,-5.4% (inactive)
